Assay results as given in ChEMBL document CHEMBL3988442, “University of Dundee, Small-Polar-MMV Screening Library” (2021).
For some of these results: Entries with a potency or affinity are not part of this list.

Legend:
Set-up in all cases: scale not given: direction of the effect not stated beside the values
[1] = target: Protein translocase subunit SecA (Escherichia coli (strain K12)) (UniProt P10408); test: Assay to Identify E. coli SecA ATPase Inhibitors; assay type: functional; details: 30 µM
Chain of Protein translocase subunit SecA (Escherichia coli (strain K12)) (P10408 whole entry): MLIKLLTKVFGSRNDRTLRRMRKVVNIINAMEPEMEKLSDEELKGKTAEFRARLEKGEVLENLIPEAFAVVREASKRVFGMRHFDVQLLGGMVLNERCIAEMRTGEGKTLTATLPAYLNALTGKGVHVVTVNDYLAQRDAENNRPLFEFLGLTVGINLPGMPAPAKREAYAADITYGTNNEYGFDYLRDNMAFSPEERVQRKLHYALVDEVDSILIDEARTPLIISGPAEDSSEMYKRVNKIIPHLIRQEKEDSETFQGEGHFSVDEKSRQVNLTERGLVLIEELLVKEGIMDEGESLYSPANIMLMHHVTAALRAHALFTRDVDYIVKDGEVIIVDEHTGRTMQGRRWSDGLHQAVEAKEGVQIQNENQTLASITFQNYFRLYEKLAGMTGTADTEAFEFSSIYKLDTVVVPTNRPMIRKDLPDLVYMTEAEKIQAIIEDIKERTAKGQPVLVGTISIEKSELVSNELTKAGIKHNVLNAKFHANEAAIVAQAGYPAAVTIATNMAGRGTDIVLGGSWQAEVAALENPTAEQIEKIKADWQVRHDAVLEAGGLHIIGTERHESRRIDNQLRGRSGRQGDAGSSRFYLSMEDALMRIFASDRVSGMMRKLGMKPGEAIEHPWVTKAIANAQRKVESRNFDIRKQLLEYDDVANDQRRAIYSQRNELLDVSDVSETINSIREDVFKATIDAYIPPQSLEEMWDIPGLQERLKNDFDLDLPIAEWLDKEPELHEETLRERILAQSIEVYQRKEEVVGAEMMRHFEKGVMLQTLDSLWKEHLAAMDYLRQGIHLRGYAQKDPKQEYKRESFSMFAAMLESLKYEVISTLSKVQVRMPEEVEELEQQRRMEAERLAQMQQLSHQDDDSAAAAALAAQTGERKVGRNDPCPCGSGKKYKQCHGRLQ

[2] = target: T1, Ubiquitin-activating enzyme e1, putative (Leishmania donovani (strain BPK282A1)) (UniProt E9BSI1); test: Leishmania donovani Ubiquitin Activating Enzyme (LdE1); assay type: functional; details: 30 µM
T1 sequence (whole entry): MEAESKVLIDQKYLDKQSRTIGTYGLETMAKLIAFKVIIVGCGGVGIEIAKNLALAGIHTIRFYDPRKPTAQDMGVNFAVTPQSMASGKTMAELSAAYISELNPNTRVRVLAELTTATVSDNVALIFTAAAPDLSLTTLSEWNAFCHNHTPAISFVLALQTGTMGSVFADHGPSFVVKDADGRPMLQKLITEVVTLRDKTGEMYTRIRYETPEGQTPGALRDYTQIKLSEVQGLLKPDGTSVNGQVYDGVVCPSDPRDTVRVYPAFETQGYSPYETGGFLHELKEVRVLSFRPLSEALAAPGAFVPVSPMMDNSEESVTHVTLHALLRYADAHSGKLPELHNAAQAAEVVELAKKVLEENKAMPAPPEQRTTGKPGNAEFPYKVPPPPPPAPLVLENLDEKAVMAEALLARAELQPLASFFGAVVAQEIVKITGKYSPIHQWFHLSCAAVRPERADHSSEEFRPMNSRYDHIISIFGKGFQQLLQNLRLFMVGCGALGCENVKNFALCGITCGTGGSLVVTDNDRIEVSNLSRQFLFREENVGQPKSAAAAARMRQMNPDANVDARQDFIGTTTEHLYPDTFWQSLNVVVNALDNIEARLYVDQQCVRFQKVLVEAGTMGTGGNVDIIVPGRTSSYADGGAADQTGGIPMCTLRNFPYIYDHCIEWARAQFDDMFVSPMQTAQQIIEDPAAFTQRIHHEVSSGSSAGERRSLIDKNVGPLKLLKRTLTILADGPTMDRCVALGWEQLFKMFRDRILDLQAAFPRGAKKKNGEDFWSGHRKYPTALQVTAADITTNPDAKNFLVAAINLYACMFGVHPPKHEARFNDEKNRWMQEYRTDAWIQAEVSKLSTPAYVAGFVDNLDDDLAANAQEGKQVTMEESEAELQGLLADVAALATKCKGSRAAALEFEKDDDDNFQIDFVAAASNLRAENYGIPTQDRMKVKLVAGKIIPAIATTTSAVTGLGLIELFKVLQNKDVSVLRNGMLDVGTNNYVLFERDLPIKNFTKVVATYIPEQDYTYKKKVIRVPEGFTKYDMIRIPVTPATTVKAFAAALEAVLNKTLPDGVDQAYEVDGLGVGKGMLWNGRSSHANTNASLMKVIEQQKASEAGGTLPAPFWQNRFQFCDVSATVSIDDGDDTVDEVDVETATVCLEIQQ

[3] = target: AMP-activated protein kinase, AMPK (Homo sapiens) (UniProt P54646+O43741+P54619+Q9UGJ0+Q9Y478+Q13131+Q9UGI9); test: AMP-dependent Kinase enzyme assay. An in vitro enzyme assay that detects ADP turnover that is directly proportional to AMPK activity. This uses naive AMPK that is activated during the assay with MK-8722; assay type: functional; details: 30 µM
[4] = target: Sialic acid-binding Ig-like lectin 9 (Homo sapiens) (UniProt Q9Y336); test: Hs-Siglec9 ALPHAscreen SOP 20170721; details: 10 µM
Chain of Sialic acid-binding Ig-like lectin 9 (Homo sapiens) (Q9Y336 whole entry): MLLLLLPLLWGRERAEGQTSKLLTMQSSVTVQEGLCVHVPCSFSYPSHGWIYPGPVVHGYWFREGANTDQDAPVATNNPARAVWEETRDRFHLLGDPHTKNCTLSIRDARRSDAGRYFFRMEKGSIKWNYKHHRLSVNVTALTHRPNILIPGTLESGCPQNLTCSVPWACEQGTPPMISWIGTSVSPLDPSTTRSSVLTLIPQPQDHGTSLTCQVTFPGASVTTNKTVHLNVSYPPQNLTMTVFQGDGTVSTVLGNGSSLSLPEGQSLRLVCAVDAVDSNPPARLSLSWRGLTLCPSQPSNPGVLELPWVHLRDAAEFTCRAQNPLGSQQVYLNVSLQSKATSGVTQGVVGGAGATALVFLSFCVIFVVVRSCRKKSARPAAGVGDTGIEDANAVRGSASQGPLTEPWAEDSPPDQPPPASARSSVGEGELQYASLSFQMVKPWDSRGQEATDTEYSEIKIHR

Trypanosoma cruzi = test: Trypanosoma cruzi phosphomannomutase and mannose-1-phosphate guanylyltransferase assay; assay type: functional; details: 10 µM
[5] = target: T2, Arginase-2, mitochondrial (Homo sapiens) (UniProt P78540); test: in vitro enzyme assay to detect the production of urea directly proportional to the activity of Arginase II; assay type: functional; details: 33.3 µM; note: in the data most compounds retested in dose-response had high values
T2 sequence (whole entry): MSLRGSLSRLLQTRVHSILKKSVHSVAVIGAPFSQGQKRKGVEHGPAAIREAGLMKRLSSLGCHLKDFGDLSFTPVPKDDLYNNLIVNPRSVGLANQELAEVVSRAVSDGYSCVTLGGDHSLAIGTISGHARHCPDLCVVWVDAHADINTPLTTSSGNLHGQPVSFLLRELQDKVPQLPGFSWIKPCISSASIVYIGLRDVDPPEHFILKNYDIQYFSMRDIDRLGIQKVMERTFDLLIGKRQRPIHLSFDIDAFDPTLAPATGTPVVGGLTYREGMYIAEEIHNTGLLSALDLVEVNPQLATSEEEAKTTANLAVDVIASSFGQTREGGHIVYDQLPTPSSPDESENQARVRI

[6] = target: T3, Proteasome subunit beta (Trypanosoma cruzi) (UniProt O96673); test: Trypanosoma cruzi proteasome chymotrypsin-like activity (TcProtChymo) assay.; note: in the data most compounds retested in dose-response had high values; assay type: functional; details: 9.37 µM
T3 sequence (whole entry): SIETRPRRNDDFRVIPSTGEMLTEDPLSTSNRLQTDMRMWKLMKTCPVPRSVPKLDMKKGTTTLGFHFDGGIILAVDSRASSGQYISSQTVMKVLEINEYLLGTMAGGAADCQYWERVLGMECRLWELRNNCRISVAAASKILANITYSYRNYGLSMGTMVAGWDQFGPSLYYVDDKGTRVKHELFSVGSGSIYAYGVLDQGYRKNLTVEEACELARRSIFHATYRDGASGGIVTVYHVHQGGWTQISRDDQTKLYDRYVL

Homo sapiens = species: Homo sapiens; test: To identify inhibition of the IFN signalling (Jak-Stat) pathway via expression of an eGFP reporter gene under the control of an IFN-stimulated response element (ISRE) containing MxA promoter.; assay type: functional; details: 30 µM
[7] = target: T4, Tyrosyl-tRNA synthetase, putative (Trypanosoma cruzi (strain CL Brener)) (UniProt Q4DSP6); test: Trypanosoma cruzi tyrosyl tRNA synthetase (TcYRS) _High Tyrosine SOP; assay type: functional; details: 30 µM; note: in the data most compounds retested in dose-response had high values
T4 sequence (whole entry): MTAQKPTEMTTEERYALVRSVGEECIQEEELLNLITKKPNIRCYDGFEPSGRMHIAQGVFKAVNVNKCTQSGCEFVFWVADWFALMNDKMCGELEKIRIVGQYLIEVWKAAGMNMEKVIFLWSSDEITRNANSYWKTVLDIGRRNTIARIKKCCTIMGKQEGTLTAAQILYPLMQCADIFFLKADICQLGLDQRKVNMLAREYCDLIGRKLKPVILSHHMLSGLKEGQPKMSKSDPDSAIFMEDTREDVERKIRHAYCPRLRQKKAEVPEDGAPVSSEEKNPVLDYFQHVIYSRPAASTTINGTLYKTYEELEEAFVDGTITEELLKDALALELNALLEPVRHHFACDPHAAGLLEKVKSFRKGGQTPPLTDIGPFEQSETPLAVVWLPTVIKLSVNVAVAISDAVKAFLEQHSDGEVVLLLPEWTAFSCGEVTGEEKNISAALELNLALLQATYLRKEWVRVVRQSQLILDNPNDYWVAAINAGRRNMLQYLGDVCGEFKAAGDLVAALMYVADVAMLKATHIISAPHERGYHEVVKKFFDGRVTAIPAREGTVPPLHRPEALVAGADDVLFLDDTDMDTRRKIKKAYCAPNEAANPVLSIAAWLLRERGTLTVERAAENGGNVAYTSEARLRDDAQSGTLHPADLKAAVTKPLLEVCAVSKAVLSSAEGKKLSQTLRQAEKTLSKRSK

[8] = target: T4, Tyrosyl-tRNA synthetase, putative (Trypanosoma cruzi (strain CL Brener)); test: Trypanosoma cruzi tyrosyl tRNA synthetase (TcYRS) SOP; assay type: functional; details: 30 µM
[9] = target: Chromo domain-containing protein 1 (Saccharomyces cerevisiae (strain ATCC 204508 / S288c) (Baker's yeast)) (UniProt P32657); test: ScCHD-1 Enzyme Inhibition Assay; assay type: functional; details: 30 µM; note: in the data most compounds retested in dose-response had high values
Chain of Chromo domain-containing protein 1 (Saccharomyces cerevisiae (strain ATCC 204508 / S288c) (Baker's yeast)) (P32657 whole entry, the tested form may be a part): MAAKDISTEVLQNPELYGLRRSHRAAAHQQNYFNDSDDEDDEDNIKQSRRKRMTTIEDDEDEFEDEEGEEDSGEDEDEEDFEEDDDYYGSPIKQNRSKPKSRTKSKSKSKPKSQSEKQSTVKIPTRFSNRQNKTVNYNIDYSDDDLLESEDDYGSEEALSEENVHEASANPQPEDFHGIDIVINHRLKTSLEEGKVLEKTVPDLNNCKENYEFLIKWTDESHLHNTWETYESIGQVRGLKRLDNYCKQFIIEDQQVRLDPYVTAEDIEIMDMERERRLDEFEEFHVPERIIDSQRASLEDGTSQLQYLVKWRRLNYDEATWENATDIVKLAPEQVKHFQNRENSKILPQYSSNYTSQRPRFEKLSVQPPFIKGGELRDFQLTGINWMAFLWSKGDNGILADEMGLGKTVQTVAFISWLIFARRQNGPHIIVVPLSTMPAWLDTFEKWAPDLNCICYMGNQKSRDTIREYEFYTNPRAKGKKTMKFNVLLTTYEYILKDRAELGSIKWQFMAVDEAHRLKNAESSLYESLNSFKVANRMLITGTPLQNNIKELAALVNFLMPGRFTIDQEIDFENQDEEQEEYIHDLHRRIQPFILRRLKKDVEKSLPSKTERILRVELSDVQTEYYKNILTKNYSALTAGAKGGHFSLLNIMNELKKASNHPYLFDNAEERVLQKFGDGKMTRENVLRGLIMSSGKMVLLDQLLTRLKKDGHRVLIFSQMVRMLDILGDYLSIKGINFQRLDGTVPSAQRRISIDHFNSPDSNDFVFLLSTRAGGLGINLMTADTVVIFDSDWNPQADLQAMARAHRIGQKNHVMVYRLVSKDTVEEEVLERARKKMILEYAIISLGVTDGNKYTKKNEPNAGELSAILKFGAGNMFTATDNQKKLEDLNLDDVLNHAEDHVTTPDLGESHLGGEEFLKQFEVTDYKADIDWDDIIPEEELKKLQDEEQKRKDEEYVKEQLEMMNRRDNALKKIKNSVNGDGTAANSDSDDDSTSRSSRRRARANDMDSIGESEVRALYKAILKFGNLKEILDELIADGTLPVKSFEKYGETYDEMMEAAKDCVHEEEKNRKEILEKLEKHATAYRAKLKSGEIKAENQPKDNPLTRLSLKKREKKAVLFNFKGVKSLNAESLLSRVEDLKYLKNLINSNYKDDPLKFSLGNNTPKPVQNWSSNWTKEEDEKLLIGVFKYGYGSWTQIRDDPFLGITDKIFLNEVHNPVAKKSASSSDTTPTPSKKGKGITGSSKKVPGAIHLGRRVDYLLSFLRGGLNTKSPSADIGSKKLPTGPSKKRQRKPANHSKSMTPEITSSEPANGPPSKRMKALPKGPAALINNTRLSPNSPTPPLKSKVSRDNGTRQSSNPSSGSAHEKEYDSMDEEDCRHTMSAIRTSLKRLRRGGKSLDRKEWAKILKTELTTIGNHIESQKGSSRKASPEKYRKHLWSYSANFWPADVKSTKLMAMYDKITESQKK

Row | SMILES | Percent Effect [1] [%] | Percent Effect [2] [%] | Percent Effect [3] [%] | Percent Effect [4] [%] | Percent Effect (Trypanosoma cruzi) [%] | Percent Effect [5] [%] | Percent Effect [6] [%] | Percent Effect (Homo sapiens) [%] | Percent Effect [7] [%] | Percent Effect [8] [%] | Percent Effect [9] [%]
1 | CC(C)c1nc(C(=O)N2CCCC(n3cncn3)C2)c[nH]1 (stereo unspecified) | -4.19 | 11.4 | 3.03 | 3.06 | -0.308 | 0.215 | 12.9 | 20.5 | 4.17 | 15.2 | -17
2 | c1ncn(CC2CN(Cc3csc(C4CCCC4)n3)CCO2)n1 (stereo unspecified) | -7.65 | 15.8 | -7.05 | 15.7 | 3.46 | -1.44 | -2.79 | 2.48 | 4.43 | 23.5 | -9.07
3 | O=C(CCNc1ncccn1)N1CCCC(n2ccnc2)C1 (stereo unspecified) | -7.87 | 6.33 | 7.8 | -0.356 | -2.77 | 0.645 | 9.78 | 12 | 8.33 | 15.2 | -20.9
4 | CCOc1ccnc(N2CCN(C(=O)C(C)(C)C#N)CC2)n1 | -5.28 | 15.8 | -6.59 | -2.59 | -4.39 | 1.8 | 4.99 | 6.24 | 1.48 | 6.17 | -2.03
5 | Cc1cccc(C2(NC(=O)CCN3C(=O)CCC3=O)CCCC2)c1 | -5.83 | 12.7 | -1.51 | 8.26 | 0.85 | -2.28 | 4.83 | 0.0333 | 5.42 | 11.4 | -4.64
6 | O=C(C(CNCc1ccncc1)c1ccccc1)N1CCOCC1 (stereo unspecified) | 0.622 | 5.2 | 0.193 | 1.44 | -6.59 | -8.28 | 18.3 | 17.2 | 3.23 | 11.1 | -2.54
7 | CC(=O)NCc1ccc(C(=O)N2CCCCC2Cn2cccn2)o1 (stereo unspecified) | -1.39 | 27 | -1.91 | -5 | 4.18 | -5.36 | 14.4 | 17.1 | 1.98 | 18.3 | -6.26
8 | CC(C)c1cc(NC(=O)c2ccc(C(=O)NC(C)(C)C)cc2)[nH]n1 | -6.52 | 23.4 | 112 | -4.38 | -3 | 0.712 | 0.169 | 53 | 6.8 | 24.4 | -4.07
9 | CN(C)C(=O)Cc1nc(CN2CCCCC2Cn2cccn2)cs1 (stereo unspecified) | -2.18 | -2.63 | 87.3 | -6.24 | 1.07 | -2.37 | 12.8 | 9.75 | 1.06 | -5.2 | -0.00308
10 | CCN(C(=O)Nc1cccnc1OC)C1CC1 | -6.66 | 15.6 | -6.43 | 15.2 | 5.24 | -3.2 | 7.6 | 5.42 | 4.85 | 19.5 | -9.65
11 | COc1ccc(CN2CCn3cc(Cn4cccn4)nc3C2)cc1 | -0.217 | 5.2 | 5.77 | -3.88 | -5.03 | -3.23 | 9.4 | -15 | 5.29 | -8.97 | -4.7
